Our source for the Potency values is PubChem BioAssay AID686971 (National Center for Advancing Translational Sciences (NCATS), 2013).

About 7,500 (2.1%) of roughly 360,000 compounds were called active. Where a call stands in place of a potency, no number is given. Not shown: some 8% with an inconclusive outcome. Calls come from the whole dose curve; as a rule, active = well fitted cell-killing curve with a large enough effect; inconclusive = small, poorly fitted or top-dose-only effect, or effect the other way, or another doubt; inactive = no such curve, though single readings can be large or run the other way. Only a selection was taken, and actives are over-represented in it overall.
Potency is the fitted concentration of half-maximal effect.

A short description of the assay: qHTS for induction of synthetic lethality in tumor cells producing 2HG: qHTS for the HT-1080-IDH1KD cell line. The conditions noted are these: HT-1080 IDH1 knockdown viability, ATP luminescence, 48 h; series mostly up to 46.1 µM. Put shortly: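 Using the IDH1-knockdown HT-1080 line run in the same batch and compound series as the NT line, viability after 48 h at 37 °C was determined by CellTiter-Glo luminescence and expressed as % activity.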
(In general: qHTS replaces the single test concentration by a dilution series.)
Regarding `Cc1ccc(N(Cc2cc3ccccc3[nH]c2=O)C(=O)c2cccs2)cc1`, the Potency entry was “inactive”.

As for `Cc1ccc(S(=O)(=O)N2CCC(C(=O)NCCC3=CCCCC3)CC2)cc1C`, the Potency result is “inactive”.

With `CC(=O)NC1=NN(C(C)=O)C(C)(c2ccc(C)cc2)S1` (centres undefined), the Potency entry is “inactive”.

For the molecule `COC(=O)COc1cccc2c(=O)n(CC(=O)NCCc3ccc(OC)c(OC)c3)ccc12`, the Potency result is “inactive”.

For the molecule `CC1CCCCC1NC(=O)/C(C#N)=C/C=C/c1ccccc1[N+](=O)[O-]` (centres undefined), the Potency is 4.61 µM (active).

Consider `Cc1ccc([C@H]2C[C@H](O)[C@@H](n3cc(COC(=O)c4ccccc4)nn3)CN2C(=O)C2CCCCC2)cc1`, for which the Potency entry was “inactive”.

For the molecule `C[C@@H](NC(=O)OC(C)(C)C)c1nnc(S(=O)(=O)Cc2ccccc2)o1`, the Potency was 18.4 µM (active).

On to `CC(C)C[C@@H]1COc2cc(N3CCC[C@@H]3CO)ccc2S(=O)(=O)N1`, for which the Potency entry is “inactive”.

As for `CC(C)(C)c1cc(C(=O)NN)n(Cc2ccc(Cl)cc2Cl)n1`, the Potency is 14.6 µM (active).

Regarding `CC(C)(C)N1C(=O)c2c(C(=O)OCc3ccccc3)[nH]c(-c3ccccc3)c2C1=O`, the Potency entry is “inactive”.

On to `COc1ccc(/C=C(\C#N)c2c[nH]c3ccccc23)cc1`, for which the Potency is 0.731 µM (active).

Turning to `CC(=O)NC(c1cccc(F)c1)c1nc(-c2cccc(F)c2)cs1` (centres undefined), the Potency entry is “inactive”.

For `COc1cccc(C(NC(C)=O)c2nc(-c3ccccc3OC)cs2)c1` (centres undefined), the Potency entry is “inactive”.

As to `Cc1[nH]c2ccccc2c1C(=O)C(=O)NCc1nnnn1-c1cccc(F)c1`, the Potency result was “inactive”.

In the case of `COc1ccc(/C=C/c2noc(-c3ccccc3OC(C)=O)n2)cc1`, the Potency result was “inactive”.

For the molecule `CCOC(=O)C(C(=O)OCC)C(C#N)c1ccccc1` (centres undefined), the Potency entry is “inactive”.

With `COc1cc2c(cc1OC)CN(CC(=O)Nc1ccc(F)cc1)CC2`, the Potency result was “inactive”.

Turning to `C[C@@H]1CN([C@@H](C)CO)C(=O)c2cc(Br)cnc2O[C@H]1CN(C)Cc1ccc(-c2ccccc2)cc1`, the Potency entry was “inactive”.

As to `Cc1onc(-c2ccccc2Cl)c1C(=O)OCc1nnc(-c2ccccc2)o1`, the Potency result was “inactive”.

As to `O=C(NCCN1CCOCC1)c1ccc2c(c1)N(Cc1cccc(Cl)c1)C(=O)c1ccccc1S2(=O)=O`, the Potency result was “inactive”.

For `CC1(C)CN(Cc2cccnc2)C(=O)[C@H]1CC(=O)Nc1ccc(Br)cc1`, the Potency entry was “inactive”.

For `C=CCSC1=C(C#N)C(c2cc(Br)c(O)c(OC)c2)CC(=O)N1` (centres undefined), the Potency entry was “inactive”.

Take `COc1ccc(/C(N)=N/OC(=O)Cc2ccccc2)cc1`: the Potency entry is “inactive”.

For the molecule `CC1(C(=O)NS(=O)(=O)c2ccc(Cl)cc2)CCN1C(=O)CC1CCCC1` (centres undefined), the Potency result was “inactive”.

Take `N#CCSc1nc(-c2ccccc2)nc2ccc(F)cc12`: the Potency result is “inactive”.

`COc1cccc(-c2nnc(NC(=O)c3ccc(S(=O)(=O)N(CC(C)C)CC(C)C)cc3)o2)c1`: the Potency is 2.59 µM (active).

Turning to `COc1cccc(/C=N/NC(=O)CNC(=O)c2ccc(S(=O)(=O)N3CCOCC3)cc2)c1OC`, the Potency entry is “inactive”.

`Cc1ccccc1NC(=O)Cc1nc(COC(=O)c2ccc(C(F)(F)F)cc2)cs1`: the Potency result is “inactive”.

Regarding `COc1ccc(CCC(=O)c2ccc(OC)cc2)cc1`, the Potency entry was “inactive”.

`CC(=O)Nc1ccc(CNc2nc(NCCN(C)C)nc3cc(-c4ccccc4)sc23)cc1`: the Potency is 20.6 µM (active).

With `C[C@@H]1CN([C@H](C)CO)C(=O)CCCn2cc(nn2)CO[C@H]1CN(C)S(C)(=O)=O`, the Potency entry is “inactive”.

Turning to `COc1ccc(C(=O)OCC(=O)Nc2cc(C)on2)cc1F`, the Potency entry is “inactive”.

With `Nc1nc2c(ncn2[C@@H]2O[C@H](CNCc3ccc(OCCCN4CCOCC4)cc3)[C@@H](O)[C@H]2O)c(=O)[nH]1`, the Potency result is “inactive”.

For `CCc1ccccc1OCC(=O)Nc1ccc(C)c(S(=O)(=O)N2CCCCCC2)c1`, the Potency result was “inactive”.

As for `CCCC(=O)N1CCC1(C)C(=O)NS(=O)(=O)c1ccc(Cl)cc1` (centres undefined), the Potency result was “inactive”.

On to `Cc1ccc([C@H]2N[C@]3(CCCN(CC4CCCCC4)C3=O)[C@H]3C(=O)N(Cc4ccccc4)C(=O)[C@@H]23)cc1`, for which the Potency result was “inactive”.

With `O=C(NCc1ccc(F)cc1)c1cc(C2CCCCN2C(=O)C2CCCCC2)on1` (centres undefined), the Potency result is “inactive”.

Take `Cc1sc2ncnc(SCC(=O)NC3CCS(=O)(=O)C3)c2c1C` (centres undefined): the Potency result is “inactive”.

For `COc1ccc(C(C[N+](=O)[O-])n2nc(C)cc2C)cc1` (centres undefined), the Potency was 14.6 µM (active).

Consider `CC1(c2cccc(N)c2)OCCO1`, for which the Potency entry is “inactive”.

In the case of `CC1CC(NC(=S)N(C)C)CC(C)(C)C1` (centres undefined), the Potency entry was “inactive”.

Take `Cc1cc2oc(=O)cc(CN(C)Cc3ccccc3)c2cc1Cl`: the Potency entry was “inactive”.

For the molecule `NC(=O)c1ccccc1N(Cc1ccccc1)S(=O)(=O)c1ccccc1`, the Potency result was “inactive”.

In the case of `O=C(Cc1ccc(-c2ccccc2)cc1)NC(c1ccccc1)c1ccccc1`, the Potency result was “inactive”.

Regarding `COc1cccc(/C=N\NC(=O)C2=NNC(=O)C2C)c1O` (centres undefined), the Potency was 25.9 µM (active).

`COc1ccc(-c2nc(-c3ccccc3)no2)c(OC)c1`: the Potency is 14.1 µM (active).

Regarding `CCOc1ccc(NS(=O)(=O)c2ccc(C(=O)NCC3CCCO3)cc2)cc1` (centres undefined), the Potency entry was “inactive”.

On to `O=C(Nc1nnc(-c2ccco2)o1)c1ccc(S(=O)(=O)N2CCOCC2)cc1`, for which the Potency entry was “inactive”.

In the case of `CCOC(=O)C(C(=O)c1ccccc1)C(c1ccccc1)c1nccc2ccccc12` (centres undefined), the Potency result is “inactive”.

For the molecule `CCn1c(SCc2ccccc2)nc2cc(OC)c(OC)cc2c1=O`, the Potency result was “inactive”.

Regarding `COc1ccc(C(O)C(O)(C(=O)OC(C)C)c2ccc(C)cc2)cc1` (centres undefined), the Potency result is “inactive”.

Turning to `NS(=O)(=O)c1ccc(CCNc2nc(C(F)(F)F)nc3ccccc23)cc1`, the Potency entry was “inactive”.

For `O=C(CNC(=O)N1CC(=O)Nc2ccccc21)Nc1ccc(Br)cc1F`, the Potency entry is “inactive”.

Consider `Cn1nccc1NC(=O)Nc1ccc(OC(F)(F)F)cc1`, for which the Potency result was “inactive”.

On to `O=C1CCCC2=C1C(c1ccccc1)n1c(s/c(=C/c3cccc(F)c3)c1=O)=N2` (centres undefined), for which the Potency entry is “inactive”.

On to `CCOC(=O)C1(C)CCCN(C(=O)c2ccc(F)c(Cl)c2)C1` (centres undefined), for which the Potency result was “inactive”.

`CCCCNC(=O)OC1CC2CC1[C@H]1CCCCN1C2=O` (some centres undefined): the Potency is 25.9 µM (active).

For the molecule `Nc1nonc1-n1nnc(C(=O)N/N=C\c2ccncc2)c1CN1CCCCC1`, the Potency entry was “inactive”.

On to `CCOC(=O)C1=C(c2ccc(OC)cc2)C(=O)c2ccccc2C1=O`, for which the Potency was 7.31 µM (active).

On to `Cc1c(CN2CCC(CO)(CCOc3ccccc3)CC2)[nH]c2ccc(Cl)cc12`, for which the Potency was 23.1 µM (active).

With `OC[C@H]1O[C@@H](c2nc(-c3nc(-c4ccc(F)cc4)no3)cs2)[C@H](O)[C@@H](O)[C@H]1O`, the Potency entry was “inactive”.

Regarding `Cc1cc(OCc2ccc(C(=O)Nc3ccc(C(=O)O)cc3)o2)ccc1Cl`, the Potency was 23.1 µM (active).

Consider `O=C(c1cccc([N+](=O)[O-])c1)N1CCN(Cc2ccccc2)CC1`, for which the Potency result was “inactive”.

Take `CCC(C(=O)NCc1ccccc1)n1c(Cc2cc(F)cc(F)c2)nc2ccccc21` (centres undefined): the Potency result is “inactive”.
